log2 fold change data for 15 targets are collected here from the supplement of paper PMC10849652.

Of roughly 8,800 targets only a part is listed; those with a hit were picked by preference. About 0.5% of all pairs of compound and target were hits. Values without a mark were called inactive.

What all share (experiment): log2 fold change, soluble protein after heating vs DMSO (PISA); higher = thermal stabilisation; K562 lysate, 10 uM; active = over 0.2 and 3.5 SD of the protein, either way, in both replicates (recomputed)
Compound in test [1]: CN1CC[C@H](c2c(O)cc(O)c3c(=O)cc(-c4ccccc4Cl)oc23)[C@H](O)C1 [alvocidib]
An outline of the steps:
(§1)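 Dounce homogenisation of K562 pellets in PBS pH 7.4 with 1 mM MgCl2 produced a crude extract, used at 1 mg/mL protein. Exposure to 10 μM compound lasted 30 min, and aliquots were then heated for 3 min across 48°C-58°C, pooled and brought to 0.5% NP-40 at 4°C. The supernatant after 21,000xg for 90 min was quantified by TMTpro 16plex LC-MS/MS with channel sums equalised. Duplicate values are given as log-two fold change in thermal stability relative to solvent controls.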

Compound in test [2]: CN1CCc2c(c3ccccc3n2Cc2ccc(C(=O)NO)cc2)C1 [Tubastatin A]
An outline of the steps: as §1

Compound in test [3]: CNC(=O)C1=CC=CC=C1NC2=NC(=NC=C2Cl)NC3=C(C=C(C=C3)N4CCOCC4)OC
An outline of the steps:
as §1

Compound in test [4]: CNC(=O)c1ccc(Nc2ncc(C(F)(F)F)c(NCc3nccnc3N(C)S(C)(=O)=O)n2)cc1 [defactinib]
An outline of the steps: as §1

Compound in test [5]: CNc1nc(-c2ccc3c(N)n[nH]c3c2)cc(N2C[C@@H](C(=O)NC3CCCCC3)CC[C@H]2C)n1
In short, it runs like this: as §1

Compound in test [6]: COC(=O)N[C@@H](C)CNc1nccc(-c2cn(C(C)C)nc2-c2cc(Cl)cc(NS(C)(=O)=O)c2F)n1 [encorafenib]
An outline of the steps: as §1

Compound in test [7]: COC(=O)[C@H](CCSC)NC(=O)C1=C(C=C(C=C1)NC[C@H](CS)N)C2=CC=CC=C2
In short, it runs like this: as §1

Compound in test [8]: COc1cc(Nc2ncc3c(n2)-c2ccc(Cl)cc2C(c2c(F)cccc2OC)=NC3)ccc1C(=O)O [alisertib]
An outline of the steps:
as §1

Compound in test [9]: COc1cc2nc(-c3cc(F)ccc3O)nc(N[C@@H]3CNC[C@H]3C(C)(C)O)c2cc1OC
An outline of the steps: as §1

Compound in test [10]: COc1cc2ncnc(Nc3ccc(F)c(Cl)c3)c2cc1OCCCN1CCOCC1 [gefitinib]
In short, it runs like this: as §1

Chain of UniProt Q9Y303 (Q9Y303 whole entry, looked up): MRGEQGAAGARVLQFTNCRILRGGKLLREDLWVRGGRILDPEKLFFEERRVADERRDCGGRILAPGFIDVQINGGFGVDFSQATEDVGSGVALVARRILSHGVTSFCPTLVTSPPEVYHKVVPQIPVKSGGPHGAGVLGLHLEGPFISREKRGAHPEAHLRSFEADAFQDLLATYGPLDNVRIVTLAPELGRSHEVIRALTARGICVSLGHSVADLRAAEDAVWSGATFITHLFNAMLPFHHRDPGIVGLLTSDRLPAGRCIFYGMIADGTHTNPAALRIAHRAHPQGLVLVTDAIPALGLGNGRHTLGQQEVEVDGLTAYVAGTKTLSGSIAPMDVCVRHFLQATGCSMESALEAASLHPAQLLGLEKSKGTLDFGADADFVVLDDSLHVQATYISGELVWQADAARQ
Chain of UniProt P00568 (P00568 whole entry, looked up): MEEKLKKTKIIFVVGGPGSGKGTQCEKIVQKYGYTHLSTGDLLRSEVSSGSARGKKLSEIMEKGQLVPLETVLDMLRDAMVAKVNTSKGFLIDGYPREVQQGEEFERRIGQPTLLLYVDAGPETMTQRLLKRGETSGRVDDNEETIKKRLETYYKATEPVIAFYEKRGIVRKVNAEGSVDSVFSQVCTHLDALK
Chain of UniProt Q96P48 (Q96P48 whole entry, looked up): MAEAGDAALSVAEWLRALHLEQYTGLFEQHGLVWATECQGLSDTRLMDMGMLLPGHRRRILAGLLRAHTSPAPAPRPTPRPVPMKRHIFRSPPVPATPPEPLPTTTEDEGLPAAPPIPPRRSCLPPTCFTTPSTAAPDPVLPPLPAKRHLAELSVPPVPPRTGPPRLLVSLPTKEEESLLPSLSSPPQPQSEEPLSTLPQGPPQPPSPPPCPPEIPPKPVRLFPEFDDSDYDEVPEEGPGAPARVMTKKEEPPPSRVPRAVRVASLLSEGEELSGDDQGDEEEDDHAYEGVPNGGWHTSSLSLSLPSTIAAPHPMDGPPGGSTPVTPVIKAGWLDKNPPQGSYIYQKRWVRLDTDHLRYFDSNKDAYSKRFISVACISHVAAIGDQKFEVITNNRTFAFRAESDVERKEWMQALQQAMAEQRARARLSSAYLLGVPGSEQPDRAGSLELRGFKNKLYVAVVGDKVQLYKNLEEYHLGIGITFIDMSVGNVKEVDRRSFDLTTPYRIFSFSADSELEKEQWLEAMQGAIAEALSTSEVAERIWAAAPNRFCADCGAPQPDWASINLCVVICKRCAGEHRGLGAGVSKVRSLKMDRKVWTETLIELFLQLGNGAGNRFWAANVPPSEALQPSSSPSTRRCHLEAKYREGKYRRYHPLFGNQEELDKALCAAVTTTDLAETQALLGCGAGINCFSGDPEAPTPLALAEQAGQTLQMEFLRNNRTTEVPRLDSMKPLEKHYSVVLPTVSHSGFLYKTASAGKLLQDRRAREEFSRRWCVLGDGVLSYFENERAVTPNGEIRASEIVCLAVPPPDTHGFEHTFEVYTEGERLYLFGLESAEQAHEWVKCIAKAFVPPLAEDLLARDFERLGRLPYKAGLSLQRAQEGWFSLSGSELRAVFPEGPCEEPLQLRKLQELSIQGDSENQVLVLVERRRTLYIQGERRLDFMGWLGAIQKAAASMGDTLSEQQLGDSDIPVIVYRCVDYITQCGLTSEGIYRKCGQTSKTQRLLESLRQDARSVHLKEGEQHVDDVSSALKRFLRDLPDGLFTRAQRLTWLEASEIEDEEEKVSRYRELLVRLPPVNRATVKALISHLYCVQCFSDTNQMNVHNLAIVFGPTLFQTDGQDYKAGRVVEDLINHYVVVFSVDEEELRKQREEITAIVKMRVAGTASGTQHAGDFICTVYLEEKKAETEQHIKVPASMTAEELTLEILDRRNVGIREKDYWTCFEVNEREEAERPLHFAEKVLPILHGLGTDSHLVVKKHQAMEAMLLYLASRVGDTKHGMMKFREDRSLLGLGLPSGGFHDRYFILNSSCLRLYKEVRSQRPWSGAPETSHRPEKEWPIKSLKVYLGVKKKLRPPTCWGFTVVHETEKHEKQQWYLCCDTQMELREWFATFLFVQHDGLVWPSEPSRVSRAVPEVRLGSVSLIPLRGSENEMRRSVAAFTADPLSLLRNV
Chain of UniProt Q92974 (Q92974 whole entry, looked up): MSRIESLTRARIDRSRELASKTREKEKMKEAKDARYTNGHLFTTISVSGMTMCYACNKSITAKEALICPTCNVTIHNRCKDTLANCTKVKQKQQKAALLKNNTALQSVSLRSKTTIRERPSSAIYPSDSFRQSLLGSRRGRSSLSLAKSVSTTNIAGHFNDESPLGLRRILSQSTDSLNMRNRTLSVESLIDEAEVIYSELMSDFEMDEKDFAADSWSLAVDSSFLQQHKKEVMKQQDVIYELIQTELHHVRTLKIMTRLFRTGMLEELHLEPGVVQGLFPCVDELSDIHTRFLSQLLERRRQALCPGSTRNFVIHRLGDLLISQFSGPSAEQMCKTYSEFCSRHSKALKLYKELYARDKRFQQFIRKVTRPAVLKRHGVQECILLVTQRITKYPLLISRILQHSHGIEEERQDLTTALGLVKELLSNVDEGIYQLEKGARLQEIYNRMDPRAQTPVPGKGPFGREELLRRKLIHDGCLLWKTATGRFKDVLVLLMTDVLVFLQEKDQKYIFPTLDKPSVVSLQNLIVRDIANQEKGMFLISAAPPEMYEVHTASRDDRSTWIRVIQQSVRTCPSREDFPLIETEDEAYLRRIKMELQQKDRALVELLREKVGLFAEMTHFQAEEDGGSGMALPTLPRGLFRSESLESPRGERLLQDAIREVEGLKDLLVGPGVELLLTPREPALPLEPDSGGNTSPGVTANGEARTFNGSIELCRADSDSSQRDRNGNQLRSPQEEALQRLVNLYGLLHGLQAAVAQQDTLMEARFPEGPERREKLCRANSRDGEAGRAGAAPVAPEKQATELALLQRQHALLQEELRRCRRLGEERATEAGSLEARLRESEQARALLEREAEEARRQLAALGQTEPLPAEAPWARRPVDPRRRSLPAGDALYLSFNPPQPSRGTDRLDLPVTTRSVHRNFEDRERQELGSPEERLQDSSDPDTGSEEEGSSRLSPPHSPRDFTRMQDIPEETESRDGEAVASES
Chain of UniProt Q01432 (Q01432 whole entry, looked up): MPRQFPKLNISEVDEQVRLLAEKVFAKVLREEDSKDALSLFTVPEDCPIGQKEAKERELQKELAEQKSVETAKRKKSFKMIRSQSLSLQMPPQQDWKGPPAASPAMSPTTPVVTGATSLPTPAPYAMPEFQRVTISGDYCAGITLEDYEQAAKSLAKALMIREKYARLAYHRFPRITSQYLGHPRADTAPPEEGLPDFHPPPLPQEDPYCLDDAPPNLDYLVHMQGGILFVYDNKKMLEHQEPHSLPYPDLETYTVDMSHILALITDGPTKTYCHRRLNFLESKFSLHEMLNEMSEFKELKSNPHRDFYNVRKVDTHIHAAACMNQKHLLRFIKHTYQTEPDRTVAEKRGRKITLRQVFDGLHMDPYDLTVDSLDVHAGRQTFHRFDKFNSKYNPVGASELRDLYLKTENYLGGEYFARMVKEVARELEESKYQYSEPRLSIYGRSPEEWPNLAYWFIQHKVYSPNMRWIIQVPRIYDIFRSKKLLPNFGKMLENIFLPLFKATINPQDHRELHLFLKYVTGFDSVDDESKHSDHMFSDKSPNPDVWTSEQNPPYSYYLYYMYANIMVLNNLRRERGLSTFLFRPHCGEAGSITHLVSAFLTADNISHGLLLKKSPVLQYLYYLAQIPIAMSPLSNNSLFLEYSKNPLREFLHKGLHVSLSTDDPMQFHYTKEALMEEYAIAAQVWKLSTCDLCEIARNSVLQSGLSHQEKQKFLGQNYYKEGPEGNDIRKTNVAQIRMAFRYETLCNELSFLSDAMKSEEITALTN
Chain of UniProt Q13155 (Q13155 whole entry, looked up): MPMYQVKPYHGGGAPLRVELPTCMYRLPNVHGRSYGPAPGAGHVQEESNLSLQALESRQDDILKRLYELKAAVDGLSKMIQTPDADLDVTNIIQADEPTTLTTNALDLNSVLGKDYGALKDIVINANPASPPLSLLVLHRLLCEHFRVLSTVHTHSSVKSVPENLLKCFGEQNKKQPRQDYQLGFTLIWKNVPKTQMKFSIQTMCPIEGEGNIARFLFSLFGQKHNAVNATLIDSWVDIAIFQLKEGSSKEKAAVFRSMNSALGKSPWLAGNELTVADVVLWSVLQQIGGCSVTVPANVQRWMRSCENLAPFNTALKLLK
Chain of UniProt Q9NXW9 (Q9NXW9 whole entry, looked up): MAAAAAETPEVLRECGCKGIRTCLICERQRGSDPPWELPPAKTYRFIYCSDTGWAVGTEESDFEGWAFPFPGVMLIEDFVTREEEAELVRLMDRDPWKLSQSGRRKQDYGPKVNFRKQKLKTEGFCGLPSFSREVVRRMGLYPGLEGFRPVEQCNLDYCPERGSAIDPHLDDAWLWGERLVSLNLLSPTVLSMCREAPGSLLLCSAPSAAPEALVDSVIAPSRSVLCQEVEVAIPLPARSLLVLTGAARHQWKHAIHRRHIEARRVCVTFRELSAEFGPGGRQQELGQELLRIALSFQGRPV
Chain of UniProt P24752 (P24752 whole entry, looked up): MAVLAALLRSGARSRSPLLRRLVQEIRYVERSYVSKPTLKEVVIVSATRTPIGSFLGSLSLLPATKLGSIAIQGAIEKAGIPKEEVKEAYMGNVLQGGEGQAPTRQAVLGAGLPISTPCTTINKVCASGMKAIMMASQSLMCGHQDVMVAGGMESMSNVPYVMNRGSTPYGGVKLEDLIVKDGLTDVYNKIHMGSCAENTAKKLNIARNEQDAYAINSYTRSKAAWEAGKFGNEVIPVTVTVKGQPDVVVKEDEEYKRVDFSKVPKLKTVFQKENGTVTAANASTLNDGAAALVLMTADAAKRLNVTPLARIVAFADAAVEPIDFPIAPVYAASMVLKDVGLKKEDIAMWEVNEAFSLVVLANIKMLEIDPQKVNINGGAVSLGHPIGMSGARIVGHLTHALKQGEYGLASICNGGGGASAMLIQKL

On to AMDHD2 isoform 3 (UniProt Q9Y303), for which the log2 fold change in test [1] is -0.016; in test [2], 0; in test [3] it was 0.018; in [4], 0.014; in test [5], 0.018; in [6] it was -0.028. For the same target, the log2 fold change in test [7] is 0.1; in test [8], 0.023; in test [9] it was -0.013; in test [10] it was 0.034.

Take AP4B1 (UniProt Q9Y6B7): the log2 fold change was -0.053 in test [1]; -0.021 in test [2]; -0.051 in test [3]; -0.001 in test [4]; 0.041 in [5]; 0.057 in test [6]. For the same target, the log2 fold change is -0.01 in [7], -0.014 in test [8], -0.121 in test [9] and 0.031 in test [10].

In the case of AIMP2 (UniProt Q13155), the log2 fold change was 0.037 in [1]; -0.11 in [2]; 0.006 in test [3]; -0.01 in test [4]; -0.007 in [5]; -0.02 in test [6]. Besides, the log2 fold change in test [7] is 0.093; in test [8] it was 0.011; in test [9], -0.028; in test [10], -0.088.

Consider ABHD11 (UniProt Q8NFV4), for which the log2 fold change was 0 in test [1]; 0.032 in [2]; -0.066 in [3]; 0.034 in test [4]; 0.087 in test [5]; -0.028 in test [6]. In addition, the log2 fold change was 0.173 in test [7], -0.027 in test [8], 0.022 in test [9] and 0.004 in test [10].

Take ALDH1B1 (UniProt P30837): the log2 fold change in [1] was 0.168; in test [2] it was 0.01; in test [3] it was 0.233 (active); in test [4], -0.029; in [5] it was 0.007; in test [6], -0.008. The log2 fold change in test [7] was 0.127; in test [8], -0.002; in test [9], 0.006; in test [10] it was -0.026.

AK1 (UniProt P00568): the log2 fold change in test [1] was 0.154; in test [2], 0.009; in test [3] it was -0.034; in test [4], -0.035; in test [5], -0.007; in [6] it was -0.036. Further, the log2 fold change in test [7] was -0.07; in test [8], 0; in test [9], 0.013; in test [10] it was -0.019.

As for ANKRD52 (UniProt Q8NB46), the log2 fold change was -0.002 in test [1]; -0.132 in test [2]; -0.003 in test [3]; 0.076 in test [4]; 0.014 in test [5]; 0.047 in test [6]. For the same target, the log2 fold change is 0.11 in test [7], 0.005 in test [8], 0 in test [9] and 0.039 in [10].

ACAT1 (UniProt P24752): the log2 fold change in [1] was 0.018; in test [2] it was -0.136; in [3] it was 0.001; in test [4] it was -0.027; in test [5], 0.05; in test [6], -0.033. Also, the log2 fold change in test [7] is 0.04; in test [8], 0; in [9], -0.006; in test [10], -0.06.

Regarding ARAP1 (UniProt Q96P48), the log2 fold change in test [1] is -0.027; in [2], -0.135; in test [3] it was 0.033; in test [4], 0.075; in test [5], 0.017; in [6], 0.06. Also, the log2 fold change in test [7] is 0.078; in test [8] it was 0.015; in test [9], 0.003; in test [10], 0.041.

Take AGPAT1 (UniProt Q99943): the log2 fold change in [1] is -0.002; in test [2], -0.015; in [3], 0.052; in test [4], -0.007; in test [5], -0.033; in test [6], 0.075. Besides, the log2 fold change in test [7] is -0.016; in test [8], -0.015; in test [9] it was -0.232; in test [10], 0.028.

Consider ARHGEF2 (UniProt Q92974), for which the log2 fold change is -0.009 in [1]; -0.081 in test [2]; 0.047 in [3]; -0.004 in test [4]; 0.058 in test [5]; 0.07 in test [6]. Further, the log2 fold change in test [7] was 0.071; in test [8], 0.018; in test [9], -0.005; in test [10], 0.007.

As to ADAMTS5 (UniProt Q9UNA0), the log2 fold change in [1] was -0.33; in test [2], 0.149; in [3] it was 0.105; in [4] it was -0.052; in test [5] it was 0.278; in [6], -0.134. Moreover, the log2 fold change is -0.012 in test [7], 0.073 in [8], 0.109 in [9] and -0.093 in test [10].

Regarding ALKBH4 (UniProt Q9NXW9), the log2 fold change is 0.029 in test [1]; -0.093 in [2]; -0.003 in [3]; 0.166 in test [4]; 0.026 in test [5]; 0.053 in test [6]. In addition, the log2 fold change in [7] was -0.02; in test [8], 0.019; in [9] it was -0.03; in test [10], 0.044.

As for AMPD3 isoform 4 (UniProt Q01432), the log2 fold change in test [1] is 0.012; in [2], 0.027; in test [3], 0.015; in test [4] it was 0.011; in [5], -0.034; in [6], -0.013. Moreover, the log2 fold change was 0.103 in [7], 0.008 in [8], -0.068 in [9] and 0.012 in test [10].

In the case of ACTG1 (UniProt I3L4N8), the log2 fold change in test [1] was 0.089; in test [2], 0.119; in [3], 0.046; in test [4], -0.142; in test [5], -0.005; in test [6], 0.209. The log2 fold change is 0 in test [7], -0.198 in test [8], -0.003 in [9] and -0.115 in test [10].
